Reference: PubChem BioAssay (NCI)
This is part of a sample that, as a whole, favours compounds with a hit. Of some 79,000 tested, about 15% had one in any assay. The source made the active and inactive calls. Cut-off read from the data, not from the text of the source: active = growth inhibition above about 70%; inactive = the rest.

What was measured:
[1] = NCI Yeast Anticancer Drug Screen. Data for the rad52 strain (AID 147);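 note: 0% = growth of vehicle-treated control cultures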; settings: S. cerevisiae rad52 mutant growth inhibition, hits give high values
Method in brief: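 Inhibition of yeast growth, referenced to vehicle controls, was the measured output for a strain with defective DNA damage repair.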

[2] = NCI Yeast Anticancer Drug Screen. Data for the wt1 strain (AID 149);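 note: 0% = growth of vehicle-treated wt1 cultures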; settings: S. cerevisiae wt1 strain (SPY 50644) growth inhibition, hits give high values
Method in brief: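 Yeast wt1 strain exposed to compounds; growth inhibition measured relative to vehicle-treated controls.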

[3] = NCI Yeast Anticancer Drug Screen. Data for the rad50EPP+ strain (AID 151);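 note: 0% = growth of vehicle-treated control cultures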; settings: S. cerevisiae rad50 mutant strain, hits give high values
Method in brief: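 Genetically defined yeast (rad50EPP+, DNA damage repair alteration) is grown with compound, and inhibition of growth is expressed relative to vehicle-treated controls.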

[4] = NCI Yeast Anticancer Drug Screen. Data for the mgt1 strain (AID 153); settings: S. cerevisiae mgt1 mutant growth inhibition, hits give high values
Method in brief: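 In the mgt1 strain, test compounds were added and growth inhibition was determined relative to vehicle-treated controls.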

[5] = NCI Yeast Anticancer Drug Screen. Data for the rad50 strain (AID 155);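 note: 0% = growth of vehicle-only cultures of the same strain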; settings: S. cerevisiae rad50 strain growth inhibition, hits give high values
Method in brief: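 Yeast carrying a defined DNA repair defect were exposed to test compounds, and growth was compared with vehicle-treated controls to give percent inhibition.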

[6] = NCI Yeast Anticancer Drug Screen. Data for the mec2-1 strain (AID 157); settings: S. cerevisiae mec2-1 strain, hits give high values
Method in brief: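 Each compound was tested on mec2-1 yeast, a strain altered in DNA damage repair or cell cycle control. Growth inhibition is reported relative to vehicle.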

[7] = NCI Yeast Anticancer Drug Screen. Data for the rad14 strain (AID 159);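 note: 0% = growth of vehicle-treated control cultures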; settings: S. cerevisiae rad14 strain growth inhibition, hits give high values
Method in brief: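 Yeast cells carrying a defined DNA-repair defect were exposed to compounds, and growth inhibition was calculated relative to vehicle-treated control cultures.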

[8] = NCI Yeast Anticancer Drug Screen. Data for the sgs1 mgt1 strain (AID 161);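 note: 0% = growth of cultures given vehicle only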; settings: S. cerevisiae sgs1 mgt1 strain, hits give high values
Method in brief: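 Read-out: growth inhibition vs vehicle controls. Cells: mutant yeast strain deficient in DNA damage repair.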

[9] = NCI Yeast Anticancer Drug Screen. Data for the CLN2oe strain (AID 163);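 note: 0% = growth of vehicle-only control cultures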; settings: S. cerevisiae CLN2oe strain, hits give high values
Method in brief: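 First, the altered yeast strain was treated with each compound; second, its growth was measured; finally, inhibition was derived by comparison with vehicle controls.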

[10] = NCI Yeast Anticancer Drug Screen. Data for the cln2 rad14 strain (AID 165);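 note: 0% = growth equal to vehicle treated cultures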; settings: S. cerevisiae cln2 rad14 strain, hits give high values
Method in brief: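 Test compounds were added to cln2 rad14 yeast cultures; inhibition of growth was then determined by comparison with vehicle treatment.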

[11] = NCI Yeast Anticancer Drug Screen. Data for the bub3 strain (AID 167); settings: S. cerevisiae bub3 mutant strain, hits give high values
Method in brief: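 Compounds were applied to a genetically altered yeast strain carrying a cell-cycle control defect. Growth inhibition was scored against vehicle-treated controls.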

[12] = NCI Yeast Anticancer Drug Screen. Data for the wt2 strain (AID 169);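 note: 0% = growth of vehicle-treated yeast cultures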; settings: S. cerevisiae wt2 strain growth inhibition, hits give high values
Method in brief: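 The panel's yeast strains carry defined changes in DNA repair or cell cycle genes. Each strain is grown with compound, and growth loss is scored relative to vehicle.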

[13] = NCI Yeast Anticancer Drug Screen. Data for the mlh1 strain (AID 171);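 note: 0% = growth of vehicle-treated control cultures of the same strain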; settings: S. cerevisiae mlh1 strain growth inhibition, hits give high values
Method in brief: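 Inhibition values reflect reduced yeast growth in the presence of compound, referenced to vehicle controls, using a strain chosen for its alteration in DNA repair or cell cycle control.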

[14] = NCI Yeast Anticancer Drug Screen. Data for the sgs1 strain (AID 173);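 note: 0% = growth of vehicle-only control cultures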; settings: S. cerevisiae sgs1 mutant, hits give high values
Method in brief: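 Vehicle-treated cultures served as reference for growth inhibition of a yeast strain altered in DNA damage repair or cell cycle control after compound exposure.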

[15] = NCI Yeast Anticancer Drug Screen. Data for the mlh1 rad18 strain (AID 175); settings: S. cerevisiae mlh1 rad18 strain growth inhibition, hits give high values
Method in brief: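 Inhibition values reflect reduced growth of mutant yeast versus vehicle-treated controls following compound exposure; the mutations affect DNA damage repair.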

[16] = NCI Yeast Anticancer Drug Screen. Data for the rad18 strain (AID 177); settings: S. cerevisiae rad18 mutant growth inhibition, hits give high values
Method in brief: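 Steps: expose repair-mutant yeast to compound; measure growth; express as inhibition relative to vehicle control.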

[17] = at 5.0 µM (retest, dose inferred, filed as 0.5)
[18] = at 50.0 µM (retest, dose inferred, filed as 5.0)

Measured: growth inhibition

NC(=S)NC(=S)Nc1ccccc1
inactive: [1]; at 1.2 µM -7% | [1]; at 3.7 µM -4% | [1]; at 11.0 µM -3% | [1]; at 33.0 µM 1% | [1]; at 100.0 µM 23% | [2]; at 1.2 µM -6% | [2]; at 3.7 µM -5% | [2]; at 11.0 µM -6% | [2]; at 33.0 µM 0% | [2]; at 100.0 µM 16% | [3]; at 1.2 µM -6% | [3]; at 3.7 µM -10% | [3]; at 11.0 µM -12% | [3]; at 33.0 µM -12% | [3]; at 100.0 µM -10% | [4]; at 1.2 µM -6% | [4]; at 3.7 µM -3% | [4]; at 11.0 µM 2% | [4]; at 33.0 µM 16% | [5]; at 1.2 µM 0% | [5]; at 3.7 µM -47% | [5]; [17] -1% | [5]; at 11.0 µM 18% | [5]; at 33.0 µM 5% | [5]; [18] 2% | [5]; at 50.0 µM 23.5% | [6]; at 1.2 µM -4% | [6]; at 3.7 µM -2% | [6]; [17] -2% | [6]; at 11.0 µM 2% | [6]; at 33.0 µM 8% | [6]; [18] 10% | [6]; at 50.0 µM 38.5% | [6]; at 100.0 µM 62% | [7]; at 1.2 µM -6% | [7]; at 3.7 µM -3% | [7]; at 11.0 µM 0% | [7]; at 33.0 µM 8% | [8]; [17] -3% | [8]; [18] 49% | [9]; at 1.2 µM -19% | [9]; at 3.7 µM -22% | [9]; at 11.0 µM -16% | [9]; at 33.0 µM -18% | [9]; at 100.0 µM -13% | [10]; [17] -25% | [10]; [18] 8% | [10]; at 50.0 µM 68.7% | [11]; at 1.2 µM -11% | [11]; at 3.7 µM -13% | [11]; [17] -13% | [11]; at 11.0 µM -14% | [11]; at 33.0 µM -8% | [11]; [18] 18% | [11]; at 50.0 µM 34.6% | [11]; at 100.0 µM 34% | [12]; at 1.2 µM -5% | [12]; at 3.7 µM 6% | [12]; at 11.0 µM -1% | [12]; at 33.0 µM 1% | [12]; at 100.0 µM 42% | [13]; at 1.2 µM -3% | [13]; at 3.7 µM 0% | [13]; at 11.0 µM 4% | [13]; at 33.0 µM 17% | [14]; at 1.2 µM 2% | [14]; at 3.7 µM 9% | [14]; at 11.0 µM 24% | [14]; at 33.0 µM 44% | [15]; [17] -1% | [15]; [18] 31% | [16]; at 1.2 µM -3% | [16]; at 3.7 µM -1% | [16]; at 11.0 µM 3% | [16]; at 33.0 µM 21%
active: [4]; at 100.0 µM 80% | [5]; at 100.0 µM 79% | [7]; at 100.0 µM 93% | [8]; at 50.0 µM 82.5% | [13]; at 100.0 µM 85% | [14]; at 100.0 µM 95% | [15]; at 50.0 µM 77% | [16]; at 100.0 µM 95%

CC(=O)Nc1ccc2c(c1)-c1ccccc1C2=O
active: [1]; at 33.0 µM 70% | [1]; at 100.0 µM 95% | [3]; at 100.0 µM 78% | [4]; at 100.0 µM 76% | [5]; at 100.0 µM 95% | [6]; at 100.0 µM 70% | [7]; at 100.0 µM 82% | [13]; at 100.0 µM 82% | [14]; at 100.0 µM 81% | [16]; at 100.0 µM 89%
inactive: [1]; at 1.2 µM -1% | [1]; at 3.7 µM 1% | [1]; at 11.0 µM 10% | [2]; at 1.2 µM -2% | [2]; at 3.7 µM -1% | [2]; at 11.0 µM -48% | [2]; at 33.0 µM 6% | [2]; at 100.0 µM 45% | [3]; at 1.2 µM -2% | [3]; at 3.7 µM -4% | [3]; at 11.0 µM 2% | [3]; at 33.0 µM 25% | [4]; at 1.2 µM -5% | [4]; at 3.7 µM -4% | [4]; at 11.0 µM -5% | [4]; at 33.0 µM 1% | [5]; at 1.2 µM -2% | [5]; at 3.7 µM 19% | [5]; [17] 2% | [5]; at 11.0 µM 20% | [5]; at 33.0 µM 68% | [5]; [18] 54% | [5]; at 50.0 µM 67.8% | [6]; at 1.2 µM -1% | [6]; at 3.7 µM 2% | [6]; [17] 7% | [6]; at 11.0 µM 4% | [6]; at 33.0 µM 15% | [6]; [18] 15% | [6]; at 50.0 µM 6.9% | [7]; at 1.2 µM -4% | [7]; at 3.7 µM -6% | [7]; at 11.0 µM -3% | [7]; at 33.0 µM 10% | [8]; [17] -3% | [8]; [18] 6% | [8]; at 50.0 µM 2.4% | [9]; at 1.2 µM -6% | [9]; at 3.7 µM -8% | [9]; at 11.0 µM -8% | [9]; at 33.0 µM -9% | [9]; at 100.0 µM 13% | [10]; [17] -3% | [10]; [18] 11% | [10]; at 50.0 µM -39.4% | [11]; at 1.2 µM 0% | [11]; at 3.7 µM -3% | [11]; [17] -3% | [11]; at 11.0 µM -1% | [11]; at 33.0 µM 7% | [11]; [18] -4% | [11]; at 50.0 µM -20.4% | [11]; at 100.0 µM 66% | [12]; at 1.2 µM -4% | [12]; at 3.7 µM 4% | [12]; at 11.0 µM -6% | [12]; at 33.0 µM 1% | [12]; at 100.0 µM 62% | [13]; at 1.2 µM -2% | [13]; at 3.7 µM -2% | [13]; at 11.0 µM 1% | [13]; at 33.0 µM 13% | [14]; at 1.2 µM -5% | [14]; at 3.7 µM -8% | [14]; at 11.0 µM -9% | [14]; at 33.0 µM 8% | [15]; [17] 1% | [15]; [18] 20% | [15]; at 50.0 µM -1.15% | [16]; at 1.2 µM -3% | [16]; at 3.7 µM -5% | [16]; at 11.0 µM -3% | [16]; at 33.0 µM 14%
